# PubChem BioAssay AID808 (Columbia University Molecular Screening Center, 2007)
# The campaign covered roughly 93,000 compounds. About 180 (0.19%) were called active.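 How the source made its calls: active means activation above the screen mean plus 3 SD, with well images confirming the hit on visual review (cut at about 28% in these data, passing the limit was not always enough); inconclusive means activation above that limit but images do not confirm it; inactive means activation not above that limit.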 Shown is part of a subset that was picked to be rich in actives.
# Assay: potentiators of TNFa-induced VCAM1 expression, primary screen, imaging, HUVEC, TNFa stimulus, immunofluorescence (AID 808);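 further: signal is the number of cytoplasmic VCAM-1 stained grains per positive cell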
# Details: HUVEC TNFa-stimulated VCAM-1 immunofluorescence, high-content imaging; at 2 µM; stronger effect = higher value
row,Structure (SMILES),activation
1,CNC(=O)N(C)c1nnc(C(C)(C)C)s1,4.6% (inactive)
2,COC(=O)CN1C(=O)C2(C(C(=O)OC)=C(N)Oc3ccccc32)C2=C1CC(C)(C)CC2=O (stereo not given),33.9% (active)
3,CCOC(=O)C(O)(c1ccc(N)c(OC)c1)C(F)(F)F (stereo not given),-9.7% (inactive)
4,O=C(NCC(c1cccnc1)N1CCN(c2ccccc2)CC1)Oc1ccccc1 (stereo not given),1.5% (inactive)
5,c1cncc(CNC2=NCCC2)c1,-5.4% (inactive)
